Screens deposited in PubChem by National Center for Advancing Translational Sciences (NCATS).
DT40 TDP1 no CPT – qHTS for Inhibitors of human tyrosyl-DNA phosphodiesterase 1 (TDP1): qHTS in cells in absence of CPT. DT40 Tdp1-/- hTDP1 cells, no CPT, ATP luminescence, 48 h. Potency, µM (titrated, usually from 46.2 µM), for inactives: top-dose activity change, negative = growth inhibition, actives largely listed as inhibitors. 420,000 tested, 15% active. AID 686978, 2013; note: % is set by controls: 0 for no effect and ±100 for the full control effect; nearly all actives have a fitted effect of over 55% in size
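A cellular qHTS used chicken DT40 cells lacking endogenous Tdp1 but carrying stably transfected human TDP1. Compounds were applied without camptothecin, and cell growth kinetics were judged by ATP-dependent luminescence after ≥48 hr.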
HT1080 IDH1KD tx – toxicity to HT-1080 IDH1 knockdown cells (counter line); 360,000 tested, 2% active; HT-1080 IDH1 knockdown viability, ATP luminescence, 48 h; AID 686971; Potency, µM (series often up to 46.1 µM), for the others: top-dose activity, negative = toxicity, hits mostly cytotoxic;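 note: 0% = DMSO wells and -100% = cell-free medium wells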
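After a 2 h attachment period, IDH1KD HT-1080 cells took pin-transferred compound for 48 h at 37 °C; ATP-based luminescence after 10 min room-temperature reagent incubation reported viability.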
HepG2 tox – HepG2 cytotoxicity, counter-screen for TGF-b inhibitors | HepG2 CAGA-GFP viability, ATP luminescence, 18 h | Potency, µM (top dose mostly 46.1 µM), for inactives: at the top dose activity change, negative = cytotoxicity, most hits filed as cytotoxic | 410,000 tested, 0.76% active | AID 588856
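CellTiter-Glo luminescence gave cytotoxicity after 18 hours at 37 degrees C. The cells were HepG2 CAGA-GFP in 1% FBS DMEM, stimulated with 500 pg/mL TGF-beta after compound addition. %Activity was normalised to no-cell wells (complete cell-killing) and DMSO (no toxicity), and curves were fitted and classified.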
HT1080-NT tox – kills 2HG-producing HT-1080-NT fibrosarcoma cells. HT-1080-NT fibrosarcoma viability, CellTiter-Glo ATP luminescence, 48 h. Potency, µM (top dose mostly 46.1 µM), without a hit: top-dose activity, negative = less viability, actives largely listed as cytotoxic. 360,000 tested, 1.6% active. AID 686970;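 note: NT is the 2HG producing partner of a matched IDH1 knockdown line; 0% = DMSO-treated cells and -100% = media-only wells without cells; nearly all actives have a fitted effect of over 55% in size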
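Toxicity toward the 2HG-producing NT line was scored as %Activity, normalised to DMSO and no-cell wells, from CellTiter-Glo luminescence after 48 hours' treatment.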
TGFb inhibitor – blocks TGF-b signaling. HepG2 CAGA-GFP TGF-b/SMAD3 reporter, GFP fluorescence, 18 h; TGF-beta stimulated, 500 pg/mL final. 410,000 tested, 1.2% active. AID 588855. Potency, µM (highest dose often 46.1 µM), inactives show at the highest dose activity, negative = inhibition, hits mostly inhibitors; note: % is set by controls: 0 for no effect and ±100 for the full control effect; nearly all actives have a fitted effect of over 65% in size
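HEPG2 CAGA-GFP, 1000 cells/well; 2 h settle, 37 C; cpd via pin tool; TGF-b 500 pg/mL final; 18 h, 37 C; GFP imaging ex488/em500-530; %Activity normalised to -TGF-b and +DMSO controls; CRC fit, curve class.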
TDP1 cell CPT – DT40-hTDP1 cell growth loss with CPT. chicken DT40 Tdp1-/-;hTDP1 cells + 20 nM CPT, ATP luminescence, 48 h. Potency, µM (highest dose often 46.2 µM), without a hit: top-dose activity change, negative = growth inhibition, most hits filed as inhibitors. 420,000 tested, 12% active; note: % is set by controls: 0 for no effect and ±100 for the full control effect; nearly all actives have a fitted effect of over 55% in size
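Cell growth measured by CellTiter-Glo luminescence after a minimum 48 h, 37 C compound exposure with 20 nM CPT in Tdp1-knockout DT40 cells stably expressing hTDP1, seeded 400/well; qHTS titration format.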
* hit, by the source's call; [ ] = another dose, or the depositor's remark. In the library only some 17% were active in any assay of this set; here they are far more common. Calls come from the whole dose curve; as a rule, active = well fitted curve in the direction sought with a large enough effect; inconclusive = small, poorly fitted or top-dose-only effect, or another doubt; inactive = no such curve, though single readings can be large; an effect the other way counts as inactive or inconclusive. Potency is the fitted concentration of half-maximal effect.

Results for COc1ccc(-n2nc3c(N4CCCC(C(=O)NCCc5ccc(C)cc5)C4)nnc(C)c3c2C)cc1 (stereo not drawn) ?
DT40 TDP1 no CPT: 3.7µM*; HepG2 tox: -39%; TGFb inhibitor: inconclusive; TDP1 cell CPT: 3.3µM*

Results for COc1cc(N=Nc2ccc(Br)cc2)cc(C=O)c1O ?
DT40 TDP1 no CPT: 4.6µM*; HT1080 IDH1KD tx: -24%; HepG2 tox: -8%; HT1080-NT tox: -16%; TGFb inhibitor: -17%; TDP1 cell CPT: 5.2µM*

Results for CCn1c(=O)c(C(=O)NCCc2ccc(OC)c(OC)c2)c(O)c2ccccc21 ?
DT40 TDP1 no CPT: 21µM*; HT1080 IDH1KD tx: 0%; HepG2 tox: -10%; HT1080-NT tox: -7%; TGFb inhibitor: inconclusive; TDP1 cell CPT: 16µM*

How did CN(c1ncnc2onc(-c3cccc(Cl)c3)c12)C1CCCCC1 do in these assays?
DT40 TDP1 no CPT: 23µM*; HepG2 tox: -27%; TGFb inhibitor: inconclusive; TDP1 cell CPT: inconclusive

Results for c1ccc(Cn2ncc3c(Nc4ccccc4)ncnc32)cc1 ?
DT40 TDP1 no CPT: -27%; HT1080 IDH1KD tx: -24%; HepG2 tox: -37%; HT1080-NT tox: -1%; TGFb inhibitor: 5%; TDP1 cell CPT: inconclusive

How did CC(C)c1ccc(NC(=O)CN2C(=O)NC(C)(C3CC3)C2=O)cc1 (stereo not drawn) do in these assays?
DT40 TDP1 no CPT: inconclusive; HT1080 IDH1KD tx: -3%; HepG2 tox: 0%; HT1080-NT tox: 1%; TGFb inhibitor: -9%; TDP1 cell CPT: -20%

How did COc1ccccc1CNC(=O)COC(=O)c1ccc(-n2cnnn2)cc1 do in these assays?
DT40 TDP1 no CPT: -17%; HT1080 IDH1KD tx: -2%; HepG2 tox: -22%; HT1080-NT tox: -1%; TGFb inhibitor: 0%; TDP1 cell CPT: -5%

Results for Cc1ccc(Oc2coc3cc(OCC(=O)NC4CCCCC4)ccc3c2=O)cc1 ?
DT40 TDP1 no CPT: -24%; HepG2 tox: -1%; TGFb inhibitor: -9%; TDP1 cell CPT: -13%

What do the screens show for `CCS(=O)(=O)Nc1cccc(C2=NN(C(=O)c3ccco3)C(c3ccco3)C2)c1` (stereo not drawn)?
DT40 TDP1 no CPT: 2.6µM*; HT1080 IDH1KD tx: inconclusive; HepG2 tox: -21%; HT1080-NT tox: inconclusive; TGFb inhibitor: -5%; TDP1 cell CPT: 4.6µM*

Results for CNC(=O)C1CCCN(c2nnc(C)c3c(C)n(-c4ccccc4)nc23)C1 (stereo not drawn) ?
DT40 TDP1 no CPT: -16%; HepG2 tox: 8%; TGFb inhibitor: 1%; TDP1 cell CPT: -6%

What do the screens show for `CCOC(=O)CSc1nc2c(sc(=S)n2-c2ccccc2OC)c(=O)n1Cc1ccco1`?
DT40 TDP1 no CPT: -1%; HT1080 IDH1KD tx: 0%; HepG2 tox: -29%; HT1080-NT tox: -18%; TGFb inhibitor: -9%; TDP1 cell CPT: -15%

What do the screens show for `COc1ccccc1NC(=O)C1CCCN(c2nc(C)cc(C)n2)C1` (stereo not drawn)?
DT40 TDP1 no CPT: 0%; HT1080 IDH1KD tx: 0%; HepG2 tox: -27%; HT1080-NT tox: 9%; TGFb inhibitor: -2%; TDP1 cell CPT: 3%

Results for O=c1c2sc3ccccc3c2n(Cc2ccccc2F)c(=O)n1Cc1ccccc1 ?
DT40 TDP1 no CPT: inconclusive; HepG2 tox: 0%; TGFb inhibitor: 7%; TDP1 cell CPT: -18%

Results for O=C(Nc1ccc(NC(=S)NC(=O)c2ccco2)cc1)c1ccc(Br)cc1 ?
DT40 TDP1 no CPT: 8%; HT1080 IDH1KD tx: 8%; HepG2 tox: -46%; HT1080-NT tox: 6%; TGFb inhibitor: -15%; TDP1 cell CPT: 7%

How did CC(=O)Nc1c(C)nn(-c2ccccc2)c1N1CCC(C(=O)NCc2cccc(F)c2)CC1 do in these assays?
DT40 TDP1 no CPT: -20%; HepG2 tox: 3%; TGFb inhibitor: -1%; TDP1 cell CPT: -11%

Results for O=C(Cc1ccc(Cl)cc1)SCc1ccccc1 ?
DT40 TDP1 no CPT: 4%; HT1080 IDH1KD tx: 11%; HepG2 tox: 2%; HT1080-NT tox: 16%; TGFb inhibitor: -1%; TDP1 cell CPT: -9%

Results for O[C@@H]1CN(Cc2cccs2)[C@@H](c2ccccc2)C[C@H]1n1cc(C2CC2)nn1 ?
DT40 TDP1 no CPT: -3%; HT1080 IDH1KD tx: -3%; HepG2 tox: -26%; HT1080-NT tox: 8%; TGFb inhibitor: -3%; TDP1 cell CPT: 3%

How did COc1ccc(CC2(C)OC(c3ccccc3)=NN2C(C)=O)cc1 (stereo not drawn) do in these assays?
DT40 TDP1 no CPT: -5%; HT1080 IDH1KD tx: 3%; HepG2 tox: 9%; HT1080-NT tox: 10%; TGFb inhibitor: -1%; TDP1 cell CPT: 12%

Results for Cc1ccc(CNC(=O)c2ccc(CSCc3ccc(Cl)cc3)o2)cc1 ?
DT40 TDP1 no CPT: 16µM*; HepG2 tox: -31%; TGFb inhibitor: inconclusive; TDP1 cell CPT: inconclusive

Results for CCCSc1nc(N)nc2c1ncn2C1OC(CO)C(O)C1O (stereo not drawn) ?
DT40 TDP1 no CPT: -2%; HT1080 IDH1KD tx: 3%; HepG2 tox: -16%; HT1080-NT tox: 4%; TGFb inhibitor: -9%; TDP1 cell CPT: -9%

What do the screens show for `CCOC(=O)[C@]12CCC=C1N(CCC1=CCCCC1)C(=O)[C@H](CC(=O)N1CCN(C(=O)c3ccco3)CC1)C2`?
DT40 TDP1 no CPT: inconclusive; HT1080 IDH1KD tx: 10%; HT1080-NT tox: 17%; TDP1 cell CPT: inconclusive

Results for CCOC(=O)/C=C1\SCC(=O)N1CC(=O)Nc1cc(S(=O)(=O)N(C)C)ccc1C ?
DT40 TDP1 no CPT: -12%; HT1080 IDH1KD tx: 2%; HepG2 tox: -1%; HT1080-NT tox: 1%; TGFb inhibitor: 48%; TDP1 cell CPT: -2%

What do the screens show for `COc1ccc(S(=O)(=O)N(CC(N)=O)C2CCCCC2)cc1Cl`?
DT40 TDP1 no CPT: inconclusive; HT1080 IDH1KD tx: 1%; HepG2 tox: -25%; HT1080-NT tox: -1%; TGFb inhibitor: 14%; TDP1 cell CPT: 23µM*

What do the screens show for `Cc1ccc(NS(=O)(=O)c2ccc3c(c2)NC(=O)CCS3)c(C)c1`?
DT40 TDP1 no CPT: inconclusive; HT1080 IDH1KD tx: -10%; HepG2 tox: 0%; HT1080-NT tox: -25%; TGFb inhibitor: 8%; TDP1 cell CPT: 23µM*

What do the screens show for `O=C(CSc1cn(CCNC(=O)c2cccs2)c2ccccc12)NC1CCCC1`?
DT40 TDP1 no CPT: 16µM*; HT1080 IDH1KD tx: 0%; HepG2 tox: -6%; HT1080-NT tox: -1%; TGFb inhibitor: -9%; TDP1 cell CPT: 16µM*

How did Cc1ccc(NC(=O)CSc2nnc(C)n2-c2ccccc2)cc1 do in these assays?
DT40 TDP1 no CPT: -25%; HT1080 IDH1KD tx: 17%; HepG2 tox: 10%; HT1080-NT tox: inconclusive; TGFb inhibitor: 18%; TDP1 cell CPT: -1%
